Assay results reported in the supplement of paper PMC7695840.

Tested on: Staphylococcus aureus MW2 delta-mecA (mecA-)
Experiment: normalized GFP fluorescence (growth of mecA- strain) (fraction of control range); higher = more growth of mecA- strain
Conditions: compound concentration: 150 uM; cefoxitin: subinhibitory; fluorescent label: GFP
Outline: (§1)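 Two pre-induced S. aureus MW2 strains, one with the gene labeled by DsRed and one lacking it labeled by GFP, were mixed 1:1 in LB with a subinhibitory antibiotic dose set daily. The mix went at 5 µL/well onto 150 μM compound (1.5% DMSO) in 1536-well plates, single replicate, and grew unshaken 20 h at 37 °C, 90% humidity. DsRed (540/590) and GFP (485/520) values were scaled per plate between single-strain control medians, and plates with high untreated ratios or rows with DsRed/GFP >10 were left out.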

SMILES	normalized GFP fluorescence
Nc1ncnc2c1ncn2[C@@H]1O[C@H](CO)[C@@H](O)[C@@H]1O	0.428
C[C@@H]1O[C@@H]1P(=O)(O)O	0.142
CCC1=C(C)CN(C(=O)NCCc2ccc(S(=O)(=O)NC(=O)N[C@H]3CC[C@H](C)CC3)cc2)C1=O	0.0961
Nc1ccc(S(=O)(=O)Nc2ccccn2)cc1	0.364
CO[C@H]1C[C@@H]2CC[C@@H](C)[C@@](O)(O2)C(=O)C(=O)N2CCCC[C@H]2C(=O)O[C@H]([C@H](C)C[C@@H]2CC[C@@H](O)[C@H](OC)C2)CC(=O)[C@H](C)/C=C(\C)[C@@H](O)[C@@H](OC)C(=O)[C@H](C)C[C@H](C)/C=C/C=C/C=C/1C [Rapamycin (Sirolimus)]	0.00415
CC(=O)Oc1cccc(O)c1	0.353
CCC[C@H](N[C@@H](C)C(=O)N1[C@H](C(=O)O)C[C@@H]2CCCC[C@@H]21)C(=O)OCC [Perindopril Erbumine (Aceon)]	0.225
C[C@@H](O)[C@H]1C(=O)N2C(C(=O)O)=C(SCCNC=N)C[C@H]12	-0.0325

Tested on: Staphylococcus aureus MW2 (mecA+)
Experiment: normalized DsRed fluorescence (growth of mecA+ strain) (fraction of control range); higher = more growth of mecA+ strain
Conditions: compound concentration: 150 uM; cefoxitin: subinhibitory; fluorescent label: DsRed
Outline: as §1

SMILES	normalized DsRed fluorescence
C=C[C@H]1CN2CC[C@H]1C[C@H]2[C@H](O)c1ccnc2ccc(OC)cc12	0.748
CCCCC(=O)O[C@]1(C(=O)CO)CC[C@H]2[C@@H]3CCC4=CC(=O)CC[C@]4(C)[C@H]3[C@@H](O)C[C@@]21C	0.447
C1CCN2C[C@@H]3C[C@@H](CN4CCCC[C@@H]34)[C@H]2C1	0.556
CC(=O)N(CC(O)CN(C(C)=O)c1c(I)c(C(=O)NCC(O)CO)c(I)c(C(=O)NCC(O)CO)c1I)c1c(I)c(C(=O)NCC(O)CO)c(I)c(C(=O)NCC(O)CO)c1I (centres undefined)	0.83
OC(CCN1CCCC1)(c1ccccc1)C1CCCCC1 (centres undefined)	1.7
O=C(/C=C/c1cccc(S(=O)(=O)Nc2ccccc2)c1)NO [Belinostat (PXD101)]	1.16
Cc1c2oc3c(C)ccc(C(=O)N[C@@H]4C(=O)N[C@H](C(C)C)C(=O)N5CCC[C@H]5C(=O)N(C)CC(=O)N(C)[C@@H](C(C)C)C(=O)O[C@@H]4C)c3nc-2c(C(=O)N[C@@H]2C(=O)N[C@H](C(C)C)C(=O)N3CCC[C@H]3C(=O)N(C)CC(=O)N(C)[C@@H](C(C)C)C(=O)O[C@@H]2C)c(N)c1=O	0.0533
O=C(CCCN1CC=C(n2c(=O)[nH]c3ccccc32)CC1)c1ccc(F)cc1	0.702
CCN(Cc1ccncc1)C(=O)C(CO)c1ccccc1 (centres undefined)	0.607
Cc1cc(CC(=O)O)n(C)c1C(=O)c1ccc(Cl)cc1	0.63
NNC(=O)c1ccncc1	1.03
CC(C)NCC(O)COc1ccc(CC(N)=O)cc1 (centres undefined)	0.749
Nc1ncnc2c1ncn2[C@@H]1O[C@H](CO)[C@@H](O)[C@@H]1O	0.346
Nc1ccc(S(=O)(=O)Nc2ccccn2)cc1	0.542
CC(=O)Oc1cccc(O)c1	0.584
CCC[C@H](N[C@@H](C)C(=O)N1[C@H](C(=O)O)C[C@@H]2CCCC[C@@H]21)C(=O)OCC [Perindopril Erbumine (Aceon)]	0.779
